Here are results for seven compounds from PubChem BioAssay.

Experiment [1] has as its target 6-phosphogluconate dehydrogenase, decarboxylating (Homo sapiens) (UniProt P52209). In words: inhibition of human phosphogluconate dehydrogenase – biochemical, recombinant enzyme, NADPH absorbance, primary screen (AID 1159550;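 active = at least 20% inhibition of 6-phosphogluconate dehydrogenase activity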). The following applies: recombinant 6PGD, NADPH absorbance 341 nm; at 10 µM; stronger effect = higher value.
Experiment [2] in a line: growth inhibition, single agent or in combination, cell-based, chromothripsis tumors, cisplatin or BGB combos (AID 1671449).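 Also: cells exposed for 96 hours; 0% = vehicle DMSO and 100% = killing by high DMSO.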 The following applies: LFS_MB_P medulloblastoma cells.
A short description of experiment [3]: growth inhibition, single agent and combos, cell-based, chromothripsis tumors, cisplatin or BGB combos (AID 1671450).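 Also: cells exposed to compound for four days; 0% = vehicle DMSO and 100% = cell killing by high DMSO.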 The following applies: HDN33 neuroblastoma cells, stronger effect = higher value.
Experiment [4] can be described thus: growth inhibition, single agents and combos, ICB984, cell-based, cisplatin or BGB combos, synergistic combos for chromothripsis tumors (AID 1671451; call rule not given here;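 also: cells exposed for 96 hours before readout; 0% = vehicle DMSO and 100% = killing by high DMSO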). The note with it: ICB984 medulloblastoma cells, drug combinations, stronger effect = higher value.
Experiment [5] in a line: growth inhibition, single agents and combos, LFS_MB_1R, cell-based, cisplatin or BGB combos, synergistic combos for chromothripsis tumors (AID 1671452).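 Also: cells exposed for 96 hours before readout.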 The following applies: LFS_MB_1R medulloblastoma cells, stronger effect = higher value.
Experiment [6] in a line: growth inhibition, single agents and combos, HTB85, cell-based, BGB or cisplatin IC20 combos, synergistic combos for chromothripsis tumors (AID 1671453).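 Also: cells exposed for 96 hours before readout; 0% = vehicle DMSO and 100% = high DMSO killing control.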 The following applies: HTB85 osteosarcoma cells, drug combinations, stronger effect = higher value.
Experiment [7] can be described thus: growth inhibition, single agents and combos, CRL2098, cell-based, BGB or cisplatin IC20 combos, synergistic combos for chromothripsis tumors (AID 1671454).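 Also: cells exposed for 96 h before readout; 0% = vehicle DMSO and 100% = killing by high DMSO.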 The following applies: CRL2098 osteosarcoma cells, drug combinations, stronger effect = higher value.
Experiment [8] can be described thus: growth inhibition, single agents and combos, HD-MB03, cell-based, BGB or cisplatin IC20 combos, synergistic combos for chromothripsis tumors (AID 1671455; in the data active = inhibition above about 83%;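 also: 0% = vehicle DMSO and 100% = high DMSO as cytotoxic control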). The note with it: HD-MB03 medulloblastoma cells, stronger effect = higher value.
A short description of experiment [9]: growth inhibition, single agents and combos, UWB1.289, cell-based, BGB or cisplatin combos, synergistic combos for chromothripsis tumors (AID 1671456).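 Also: cells exposed to compound for four days; 0% = vehicle DMSO and 100% = killing by high DMSO.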 The note with it: UWB1.289 ovarian carcinoma cells, stronger effect = higher value.
Experiment [10] is described as follows: growth inhibition, single agents and combos, LFS_MB_2R, cell-based, cisplatin combos, synergistic combos for chromothripsis tumors (AID 1671457).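 Also: cells exposed to compound for four days before readout.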 The following applies: LFS_MB_2R medulloblastoma cells, stronger effect = higher value.
Experiment [11] can be described thus: growth inhibition, MDA-MB-436, cell-based, BGB or cisplatin combos, synergistic combos for chromothripsis tumors (AID 1671458; call rule not given here;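 also: cells exposed for 96 hours; 0% = vehicle DMSO and 100% = killing by high DMSO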). The note with it: MDA-MB-436 breast carcinoma growth inhibition, drug combinations, stronger effect = higher value.
Experiment [12] can be described thus: UWB1.289_BRCA1 ovarian cancer growth, cell-based, BGB or cisplatin combinations (AID 1671459). The note with it: UWB1.289 BRCA1 ovarian carcinoma, drug combinations, stronger effect = higher value.
Experiment [13] in a line: drug combination toxicity in non-malignant astrocytes – cell-based, BGB or cisplatin IC20 combos, cytotoxicity control for chromothriptic childhood tumor combination screen (AID 1671460).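 Also: cells exposed to compounds for 96 hours before viability readout; 0% = vehicle and 100% = killing control.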 The note with it: Human astrocytes, viability inhibition, drug combinations, at 0.5 µM, stronger effect = higher value.
Experiment [14] in a line: BT084 cell growth, single and combined drugs, ICGC_MB145, cisplatin and BGB IC40 combos (AID 1671461).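 Also: cells exposed to drugs for 96 hours; 0% = vehicle DMSO and 100% = high DMSO full killing control.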 The following applies: BT084 medulloblastoma cells, drug combinations, stronger effect = higher value.
Experiment [15] can be described thus: RCMB18 cell growth, single agent and combined, cisplatin and BGB IC40 combos (AID 1671462).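 Also: cells exposed to compound for four days.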 The following applies: RCMB18 medulloblastoma cells, stronger effect = higher value.
Experiment [16] is described as follows: CRL1545 cell growth, single agent and combined, cisplatin and BGB IC20 combos (AID 1671464).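 Also: cells exposed to compound for 96 hours before readout; 0% = vehicle DMSO and 100% = high DMSO killing control.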 The following applies: CRL1545 osteosarcoma cells, stronger effect = higher value.
The target in experiment [17] is Calcium-dependent protein kinase 1 (Plasmodium falciparum (isolate 3D7)) (UniProt P62344). In words: PfCDPK1 kinase inhibitors, biochemical, TCAMS library (AID 1159585; cut-off not given, nearly all actives have IC50 up to about 0.98 µM;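 also: inhibitors leave more ATP so luminescence rises with inhibition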). The following applies: recombinant PfCDPK1, Kinase-Glo ATP depletion luminescence.
Experiment [18] has as its target Plasmodium falciparum protein kinase 6 (PK6, PF3D7_1337100) (UniProt Q8IDW1). In words: PfPK6 kinase inhibitors, biochemical, TCAMS library (AID 1159586; call rule not given here). The following applies: recombinant PfPK6, Kinase-Glo ATP depletion luminescence.
For experiment [19], the target named is Protein kinase 7 (PK7), Plasmodium falciparum 3D7 (PF3D7_0213400) (UniProt Q7YTF7). In words: inhibition of Plasmodium PK7 catalytic activity – biochemical, TCAMS antimalarial set, Kinase-Glo luminescence (AID 1159587; call rule not given here). The note with it: recombinant PfPK7, Kinase-Glo ATP depletion luminescence. (Kinase-Glo measures the ATP left after a reaction by luminescence.)

Experiment [20] has as its target Calcium-dependent protein kinase 4 (Plasmodium falciparum (isolate 3D7)) (UniProt Q8IBS5). In words: PfCDPK4 kinase inhibitors, biochemical, TCAMS library (AID 1159588; cut-off not given, nearly all actives have IC50 up to about 0.91 µM). The following applies: recombinant PfCDPK4, Kinase-Glo ATP depletion luminescence.
In experiment [21] the target is ATP-dependent translocase ABCB1 (Homo sapiens) (UniProt P08183). In words: P-glycoprotein substrate transport blockade – cell-based (AID 377; in the data active = fluorescence slope change above about 50%). The following applies: MDR1-expressing cells, fluorescent substrate accumulation slope; stronger effect = higher value; concentration not given here.
Experiment [22] can be described thus: compounds altering viability of human ES cells (AID 493140; call rule not given here;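 also: cells exposed to compounds for four days before counting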). The following applies: human embryonic stem cell survival screen; stronger effect = higher value.
Experiment [23] in a line: P. berghei load reduction in hepatocytes – cell-based, HepG2, luciferase luminescence, HepG2 viability, primary screen (AID 624349; in the data active = parasite load remaining mostly below about 12%, no sharp cut-off; inactive = mostly above about 10%;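 also: 100% = mean of DMSO negative control wells on the same plate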). The following applies: P. berghei liver stage in HepG2, luciferase luminescence, concentration not given here; parasite load remaining: stronger effect = lower value; viability: measured here: HepG2 viability without parasites.
Where [24] appears, read: measured here: combination with BGB IC40, at 0.05 µM.
Where [25] appears, read: measured here: with BGB IC20 combination, at 0.5 µM.
Where [26] appears, read: measured here: with cisplatin IC20 combination, at 0.5 µM.
Setting [27] is: measured here: combination with cisplatin, at 0.5 µM.
Where [28] appears, read: measured here: combination with cisplatin, at 5 µM.

SMILES strings stand for the structures. Records with an inconclusive call do not appear. For some assays here: Results with a measured potency or affinity are listed apart. Active and inactive are the calls of the source. Rule as the data show it, unless noted: active = inhibition above about 80%; inactive = the rest.

Sequence of Calcium-dependent protein kinase 4 (Plasmodium falciparum (isolate 3D7)) (Q8IBS5 whole entry, looked up): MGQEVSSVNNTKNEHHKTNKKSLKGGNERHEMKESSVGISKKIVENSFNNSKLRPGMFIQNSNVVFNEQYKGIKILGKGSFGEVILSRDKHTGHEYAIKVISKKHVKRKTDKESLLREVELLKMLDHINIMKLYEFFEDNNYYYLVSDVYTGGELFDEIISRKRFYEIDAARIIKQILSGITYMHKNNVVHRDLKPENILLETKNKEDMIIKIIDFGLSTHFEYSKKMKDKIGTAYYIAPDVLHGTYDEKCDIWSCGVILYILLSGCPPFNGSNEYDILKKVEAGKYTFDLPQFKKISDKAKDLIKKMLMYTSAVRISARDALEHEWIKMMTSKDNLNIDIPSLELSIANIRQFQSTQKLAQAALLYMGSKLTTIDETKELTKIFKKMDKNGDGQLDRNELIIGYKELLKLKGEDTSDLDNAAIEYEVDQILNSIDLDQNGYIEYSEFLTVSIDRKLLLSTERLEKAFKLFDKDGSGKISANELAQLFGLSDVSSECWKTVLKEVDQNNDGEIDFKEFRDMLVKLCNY
Sequence of Protein kinase 7 (PK7), Plasmodium falciparum 3D7 (PF3D7_0213400) (Q7YTF7 1-343): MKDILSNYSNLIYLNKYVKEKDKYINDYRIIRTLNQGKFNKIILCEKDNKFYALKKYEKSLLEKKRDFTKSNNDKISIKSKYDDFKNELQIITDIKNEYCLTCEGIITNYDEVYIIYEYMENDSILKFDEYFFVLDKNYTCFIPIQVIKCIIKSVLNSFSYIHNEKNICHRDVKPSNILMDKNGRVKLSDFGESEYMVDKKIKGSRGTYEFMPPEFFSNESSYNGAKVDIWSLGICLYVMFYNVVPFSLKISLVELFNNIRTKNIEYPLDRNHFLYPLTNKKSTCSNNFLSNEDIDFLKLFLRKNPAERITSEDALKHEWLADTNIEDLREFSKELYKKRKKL
Sequence of Plasmodium falciparum protein kinase 6 (PK6, PF3D7_1337100) (Q8IDW1 1-305): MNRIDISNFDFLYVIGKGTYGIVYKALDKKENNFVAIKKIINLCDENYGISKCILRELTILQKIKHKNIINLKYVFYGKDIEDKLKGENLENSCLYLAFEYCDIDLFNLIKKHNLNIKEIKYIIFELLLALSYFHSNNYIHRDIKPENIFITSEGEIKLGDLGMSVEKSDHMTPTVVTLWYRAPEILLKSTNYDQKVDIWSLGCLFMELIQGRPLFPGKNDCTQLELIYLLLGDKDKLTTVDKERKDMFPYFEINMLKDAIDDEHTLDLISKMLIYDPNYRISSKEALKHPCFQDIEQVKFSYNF
Sequence of Calcium-dependent protein kinase 1 (Plasmodium falciparum (isolate 3D7)) (P62344 whole entry, looked up): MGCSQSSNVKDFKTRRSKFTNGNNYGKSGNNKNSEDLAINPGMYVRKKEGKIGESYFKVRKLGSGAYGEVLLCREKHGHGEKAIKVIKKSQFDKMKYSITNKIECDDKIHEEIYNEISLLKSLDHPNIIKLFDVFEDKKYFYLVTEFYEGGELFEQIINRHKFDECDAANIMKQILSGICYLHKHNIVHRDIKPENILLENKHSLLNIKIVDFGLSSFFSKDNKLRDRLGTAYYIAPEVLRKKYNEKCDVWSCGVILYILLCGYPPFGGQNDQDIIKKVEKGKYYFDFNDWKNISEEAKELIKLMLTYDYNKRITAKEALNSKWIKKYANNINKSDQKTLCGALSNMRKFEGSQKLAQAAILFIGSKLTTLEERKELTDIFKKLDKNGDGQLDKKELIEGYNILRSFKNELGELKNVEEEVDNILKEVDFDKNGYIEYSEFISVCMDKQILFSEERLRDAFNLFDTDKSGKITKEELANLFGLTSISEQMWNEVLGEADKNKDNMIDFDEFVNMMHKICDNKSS
Sequence of 6-phosphogluconate dehydrogenase, decarboxylating (Homo sapiens) (P52209 whole entry, looked up): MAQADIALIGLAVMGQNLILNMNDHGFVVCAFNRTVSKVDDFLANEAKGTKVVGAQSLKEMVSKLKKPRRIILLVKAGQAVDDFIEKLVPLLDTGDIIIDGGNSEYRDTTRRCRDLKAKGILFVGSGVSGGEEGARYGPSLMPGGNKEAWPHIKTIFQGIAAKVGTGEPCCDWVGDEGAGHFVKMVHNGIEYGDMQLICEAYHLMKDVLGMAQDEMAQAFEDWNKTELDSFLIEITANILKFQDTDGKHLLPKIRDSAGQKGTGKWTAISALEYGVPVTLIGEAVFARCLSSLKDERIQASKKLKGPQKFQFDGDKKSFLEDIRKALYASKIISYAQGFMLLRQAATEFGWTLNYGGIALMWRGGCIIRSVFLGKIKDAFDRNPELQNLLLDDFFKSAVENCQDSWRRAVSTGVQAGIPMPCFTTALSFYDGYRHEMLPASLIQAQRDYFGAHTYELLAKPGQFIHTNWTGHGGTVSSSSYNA
Sequence of ATP-dependent translocase ABCB1 (Homo sapiens) (P08183 whole entry, looked up): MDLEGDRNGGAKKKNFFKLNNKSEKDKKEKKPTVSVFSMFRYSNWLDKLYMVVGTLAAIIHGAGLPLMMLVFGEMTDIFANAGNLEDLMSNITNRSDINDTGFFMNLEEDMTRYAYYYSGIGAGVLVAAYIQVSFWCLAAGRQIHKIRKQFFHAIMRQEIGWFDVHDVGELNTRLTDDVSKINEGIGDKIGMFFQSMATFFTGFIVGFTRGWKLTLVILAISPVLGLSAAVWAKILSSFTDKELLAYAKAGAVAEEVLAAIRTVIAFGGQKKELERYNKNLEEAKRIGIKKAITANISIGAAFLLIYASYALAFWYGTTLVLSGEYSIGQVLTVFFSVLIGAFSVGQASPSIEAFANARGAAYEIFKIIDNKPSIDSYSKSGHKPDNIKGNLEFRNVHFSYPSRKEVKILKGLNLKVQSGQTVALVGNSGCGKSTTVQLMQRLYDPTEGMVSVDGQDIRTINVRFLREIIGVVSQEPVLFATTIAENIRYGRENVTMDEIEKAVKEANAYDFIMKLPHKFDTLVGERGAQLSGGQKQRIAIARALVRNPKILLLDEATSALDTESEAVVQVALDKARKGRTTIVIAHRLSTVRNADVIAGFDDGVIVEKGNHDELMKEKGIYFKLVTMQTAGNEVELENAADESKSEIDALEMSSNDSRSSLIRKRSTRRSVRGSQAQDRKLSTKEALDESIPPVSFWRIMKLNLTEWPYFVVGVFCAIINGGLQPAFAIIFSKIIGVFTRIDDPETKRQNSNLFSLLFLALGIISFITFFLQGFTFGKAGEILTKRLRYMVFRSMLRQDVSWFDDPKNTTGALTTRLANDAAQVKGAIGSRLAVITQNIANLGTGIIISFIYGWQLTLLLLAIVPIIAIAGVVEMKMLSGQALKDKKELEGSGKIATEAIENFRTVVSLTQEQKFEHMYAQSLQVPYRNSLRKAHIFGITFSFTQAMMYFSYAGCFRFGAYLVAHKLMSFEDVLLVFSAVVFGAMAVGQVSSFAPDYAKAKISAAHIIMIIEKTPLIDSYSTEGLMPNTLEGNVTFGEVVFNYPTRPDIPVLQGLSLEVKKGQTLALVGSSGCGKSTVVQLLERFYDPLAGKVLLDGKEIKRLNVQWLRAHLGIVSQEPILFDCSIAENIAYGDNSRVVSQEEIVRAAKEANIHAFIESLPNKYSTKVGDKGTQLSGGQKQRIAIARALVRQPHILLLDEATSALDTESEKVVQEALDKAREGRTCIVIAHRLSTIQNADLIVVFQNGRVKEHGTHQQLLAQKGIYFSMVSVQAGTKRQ

On to `CC1(C(=O)O)CCC2(C)CCC3(C)C(=CC(=O)C4C5(C)CCC(OC(=O)CCC(=O)O)C(C)(C)C5CCC43C)C2C1` (configuration not stated), for which the inhibition (commonly the relative decrease from the control value, in per cent) was 6.14% (inactive) in [1]; -21.3% (inactive) in experiment [2] (at 0.5 µM, stronger effect = higher value); -7.44% in experiment [2] (measured here: combination with BGB IC20, at 0.005 µM); -24.5% in experiment [2] (measured here: combination with BGB IC40, at 0.005 µM); -6.64% in [2] (setting [24]); -25.4% in experiment [2] (measured here: combination with cisplatin, at 0.5 µM, stronger effect = higher value). Moreover, the inhibition is 6.61% in experiment [2] (measured here: combination with cisplatin, at 5 µM, stronger effect = higher value); -10.4% in experiment [3] (BGB combo, at 5 µM); -10.5% (inactive) in [3] (at 0.5 µM); -11.2% in experiment [3] (cisplatin combo, at 5 µM); -1.57% in experiment [3] (setting [25]); -3.76% in [3] (setting [26]). In addition, the inhibition in experiment [3] (single agent, at 5 µM) is 0.047%; in [4] (BGB IC20 combo, at 0.005 µM), -6.54%; in [4] (BGB IC40 combo, at 0.005 µM) it was -25.3%; in experiment [4] (BGB IC40 combo, at 0.05 µM), 3.64%; in [4] (at 0.5 µM) it was -16.5% (inactive); in experiment [4] (cisplatin combo, at 0.05 µM) it was 3.64%. The inhibition in experiment [4] (cisplatin combo, at 0.5 µM) is -24%; in experiment [4] (cisplatin combo, at 5 µM), -37.6%; in [4] (measured here: 5 uM single agent, at 5 µM) it was -21.7%; in [5] (at 0.5 µM), -0.8% (inactive); in experiment [5] (setting [24]), -15.6%; in experiment [5] (setting [27]), 21.2%. Besides, the inhibition in experiment [5] (setting [28]) is -0.5%; in experiment [6] (at 0.5 µM), -18% (inactive); in experiment [6] (measured here: with BGB IC20, at 0.5 µM) it was -38.9%; in experiment [6] (measured here: with BGB IC20, at 5 µM), -13.2%; in [6] (measured here: with cisplatin IC20, at 0.5 µM), -4%; in experiment [6] (measured here: with cisplatin IC20, at 5 µM), -11%. For the same compound, the inhibition in experiment [6] (single agent, at 5 µM) was -22.6%; in [7] (at 0.5 µM), -75% (inactive); in experiment [7] (measured here: combination with BGB at IC20, at 0.5 µM), -54.3%; in experiment [7] (measured here: combination with cisplatin at IC20, at 0.5 µM), -113%; in experiment [8] (at 0.5 µM), 0.23% (inactive); in experiment [8] (measured here: combo with BGB at IC20, at 0.5 µM) it was -6.04%. The inhibition was 5.01% in [8] (measured here: combo with cisplatin at IC20, at 0.5 µM); -3.45% (inactive) in experiment [9] (at 0.5 µM); -24.1% in experiment [9] (measured here: inhibition with BGB combination, at 0.05 µM); -15.6% in [9] (measured here: inhibition with cisplatin combination, at 0.05 µM); -24.3% (inactive) in experiment [10] (at 0.5 µM); -26.3% in [10] (setting [27]). Further, the inhibition is -19.2% in [10] (setting [28]); -23.5% (inactive) in [11] (at 0.5 µM); -21% in experiment [11] (measured here: BGB combination, at 0.5 µM); -30.2% in experiment [11] (measured here: BGB combination, at 5 µM); -40.5% in experiment [11] (measured here: cisplatin combination, at 0.5 µM); -24% in [11] (measured here: cisplatin combination, at 5 µM). The inhibition in experiment [12] (BGB combination, concentration series, at 5 µM) was -13.7%; in experiment [12] (at 0.5 µM) it was -12.8% (inactive); in [12] (cisplatin combination, concentration series, at 5 µM) it was 3.23%; in [13], -10.9% (inactive); in experiment [13] (measured here: combo with BGB IC20), -14.8%; in experiment [13] (measured here: combo with cisplatin IC20), -13.4%. For the same compound, the inhibition in [14] (at 0.5 µM) is -17.1% (inactive); in experiment [14] (cisplatin combination, at 0.5 µM) it was 5.31%; in experiment [14] (cisplatin combination, at 5 µM), -38.2%; in [14] (measured here: BGB IC40 combination 0.05 uM, at 0.05 µM), -1.75%; in experiment [14] (single agent, at 5 µM), -40.2%; in experiment [15] (at 0.5 µM), -19.6% (inactive). Further, the inhibition in [15] (cisplatin combo, at 5 µM) was 13.2%; in [15] (measured here: BGB IC40 combination, at 0.05 µM), -21.9%; in experiment [15] (setting [27]) it was -3.15%; in [15] (single agent, at 5 µM), -16.1%; in experiment [16] (at 0.5 µM), -42.7% (inactive); in experiment [16] (setting [25]), -46.3%. Besides, the inhibition in [16] (setting [26]) is -40.9%; in [16] (single agent, at 0.05 µM), 5.52%; in experiment [16] (single agent, at 5 µM), 7.12%.

`O=[N+]([O-])c1ccc(-c2nc3ccc(C4=N[C@@H]5CCCC[C@@H]5N4)cc3[nH]2)cc1`: the outcome in [17], in experiment [18], in experiment [19] and in experiment [20] was inactive.

Turning to `CN(C)C(=S)N/N=C/c1cccc(O)c1O`, the outcome in experiment [17], in [18], in [19] and in experiment [20] was inactive.

Consider `CO[C@@H]1[C@@H](OC2OC(C)C(OC3CC(C)(O)C(O)C(C)O3)C(N(C)C)C2O)[C@@H](CC=O)C[C@@H](C)[C@@H](OC2CCC(N(C)C)C(C)O2)/C=C/C=C/C[C@@H](C)OC(=O)C[C@H]1O` (some centres not stated), for which, in experiment [21], the fluorescence slope change was 23.5% (inactive). The inhibition in experiment [1] is 5.19% (inactive).

As for `Cc1[nH]c2ccccc2c1/C=N/Nc1nc(Nc2ccccc2)nc(Nc2ccccc2)n1`, the outcome in experiment [17], in experiment [18], in experiment [19] and in experiment [20] was inactive.

On to `CO[C@H](C)[C@H](NC(=O)[C@@H](CC(C)C)[C@H](CCC(F)(F)F)N(O)C=O)C(=O)Nc1nccs1`, for which the result in experiment [17], in experiment [18], in [19] and in experiment [20] was inactive.

As to `CNC1C(O)C(OC2C(N)CC(N)C(OC3OC(CN)=CCC3N)C2O)OCC1(C)O` (configuration not stated), the fluorescence slope change in [21] was 28.9% (inactive). Also, the survival in experiment [22] was 9.33 (inactive). Moreover, in experiment [23], the parasite load remaining was 81.3% (inactive) and the viability – broadly, the share of living cells, or the viability signal relative to a control – worked out at 80.5%. In addition, the inhibition in experiment [1] was 0.544% (inactive).
